Laboratory results: the supplement of paper PMC11732987, “Enantioselective OTUD7B fragment discovery through chemoproteomics screening and high-throughput optimisation” (Communications Chemistry, 2025)

Columns and labels:
Assay in all cases: log2 ratio of Biotin-Ahx-Ub-VS probe labelling (fragment/DMSO); higher = less target engagement (more negative = stronger competition), active = hit call of the paper (q ≤ 0.05, log2 ratio ≤ -1)
Settings in all cases: compound concentration: 200 uM; treatment time: 3 h
ALG13 = molecular target: T1, ALG13 (UniProt Q9NP73)
T1 sequence (whole entry): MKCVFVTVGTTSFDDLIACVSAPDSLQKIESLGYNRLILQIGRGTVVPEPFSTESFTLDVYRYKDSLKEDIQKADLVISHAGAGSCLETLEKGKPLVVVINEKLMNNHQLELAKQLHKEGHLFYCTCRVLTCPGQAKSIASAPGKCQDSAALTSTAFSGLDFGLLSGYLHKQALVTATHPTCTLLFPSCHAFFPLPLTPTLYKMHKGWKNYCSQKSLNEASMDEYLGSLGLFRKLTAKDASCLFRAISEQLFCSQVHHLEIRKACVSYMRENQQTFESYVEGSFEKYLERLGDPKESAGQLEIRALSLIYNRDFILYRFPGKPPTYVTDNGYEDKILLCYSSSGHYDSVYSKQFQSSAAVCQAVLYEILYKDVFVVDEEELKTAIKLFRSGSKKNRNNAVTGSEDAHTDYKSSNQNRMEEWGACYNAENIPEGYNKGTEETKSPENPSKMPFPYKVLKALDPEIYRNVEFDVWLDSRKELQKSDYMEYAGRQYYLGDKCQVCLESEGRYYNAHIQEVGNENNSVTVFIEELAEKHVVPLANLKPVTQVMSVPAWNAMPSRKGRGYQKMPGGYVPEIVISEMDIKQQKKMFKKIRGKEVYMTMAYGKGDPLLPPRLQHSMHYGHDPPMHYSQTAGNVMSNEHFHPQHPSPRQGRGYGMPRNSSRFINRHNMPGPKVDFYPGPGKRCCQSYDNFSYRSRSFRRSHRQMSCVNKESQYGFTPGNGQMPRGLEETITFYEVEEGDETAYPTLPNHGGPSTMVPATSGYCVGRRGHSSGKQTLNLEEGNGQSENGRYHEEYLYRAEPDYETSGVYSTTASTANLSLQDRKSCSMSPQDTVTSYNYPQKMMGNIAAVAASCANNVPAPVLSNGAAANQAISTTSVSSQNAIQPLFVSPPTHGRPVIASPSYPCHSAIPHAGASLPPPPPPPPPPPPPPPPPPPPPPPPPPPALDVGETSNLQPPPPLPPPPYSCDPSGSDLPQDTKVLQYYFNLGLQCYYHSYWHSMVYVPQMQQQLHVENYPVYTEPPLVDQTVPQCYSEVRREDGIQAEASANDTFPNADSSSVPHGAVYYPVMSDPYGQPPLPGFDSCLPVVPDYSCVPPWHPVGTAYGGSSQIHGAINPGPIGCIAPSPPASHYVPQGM
How it was run: (§1)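 Fragment (200 µM) or vehicle was incubated for 3 h with triplicate HEK293T lysate samples of 495 µg, which were then treated with Biotin-Ahx-Ub-VS at 0.5 µM final for 1 h. Labelled DUBs were enriched on NeutrAvidin, digested with LysC and trypsin, and analysed by diaPASEF LC-MS/MS. Values are average log2 fragment/vehicle ratios from an unpaired t-test on global-median-normalised Spectronaut label-free quantities, using proteins with ≥2 unique peptides.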

ATXN3 = ATXN3 (UniProt P54252)
Chain of ATXN3 (P54252 whole entry): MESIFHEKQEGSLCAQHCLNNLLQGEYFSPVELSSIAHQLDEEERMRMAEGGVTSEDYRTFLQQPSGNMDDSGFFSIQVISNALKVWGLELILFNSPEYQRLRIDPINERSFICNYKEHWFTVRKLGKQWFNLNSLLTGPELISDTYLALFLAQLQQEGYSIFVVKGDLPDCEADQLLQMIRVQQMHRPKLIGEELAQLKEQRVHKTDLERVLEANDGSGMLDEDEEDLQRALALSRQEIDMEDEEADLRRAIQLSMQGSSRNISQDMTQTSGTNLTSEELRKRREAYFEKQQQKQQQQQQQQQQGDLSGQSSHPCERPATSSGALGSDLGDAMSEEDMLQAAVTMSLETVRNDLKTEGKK
How it was run: as §1

BAP1 = molecular target: T2, BAP1 (UniProt Q92560)
T2 sequence (whole entry): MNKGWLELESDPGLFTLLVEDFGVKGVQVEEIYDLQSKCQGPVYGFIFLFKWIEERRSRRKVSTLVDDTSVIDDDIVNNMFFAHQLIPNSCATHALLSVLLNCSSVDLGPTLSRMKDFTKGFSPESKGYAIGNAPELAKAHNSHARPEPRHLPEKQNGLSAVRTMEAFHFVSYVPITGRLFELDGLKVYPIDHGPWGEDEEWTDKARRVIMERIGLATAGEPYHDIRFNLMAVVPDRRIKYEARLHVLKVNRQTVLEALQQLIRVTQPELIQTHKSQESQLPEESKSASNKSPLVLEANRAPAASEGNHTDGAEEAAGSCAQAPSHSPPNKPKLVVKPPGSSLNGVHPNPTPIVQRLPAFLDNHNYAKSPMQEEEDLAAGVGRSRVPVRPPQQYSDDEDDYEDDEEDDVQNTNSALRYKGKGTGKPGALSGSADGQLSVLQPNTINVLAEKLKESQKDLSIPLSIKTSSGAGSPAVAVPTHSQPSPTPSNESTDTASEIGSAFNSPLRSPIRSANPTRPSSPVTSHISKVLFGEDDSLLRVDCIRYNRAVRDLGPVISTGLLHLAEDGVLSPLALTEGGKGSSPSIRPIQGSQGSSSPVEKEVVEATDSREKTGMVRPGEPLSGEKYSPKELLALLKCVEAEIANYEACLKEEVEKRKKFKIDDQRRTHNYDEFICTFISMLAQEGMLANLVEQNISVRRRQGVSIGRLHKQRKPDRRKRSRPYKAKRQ
How it was run: as §1

EIF3F = EIF3F (UniProt O00303)
Chain of EIF3F (O00303 whole entry): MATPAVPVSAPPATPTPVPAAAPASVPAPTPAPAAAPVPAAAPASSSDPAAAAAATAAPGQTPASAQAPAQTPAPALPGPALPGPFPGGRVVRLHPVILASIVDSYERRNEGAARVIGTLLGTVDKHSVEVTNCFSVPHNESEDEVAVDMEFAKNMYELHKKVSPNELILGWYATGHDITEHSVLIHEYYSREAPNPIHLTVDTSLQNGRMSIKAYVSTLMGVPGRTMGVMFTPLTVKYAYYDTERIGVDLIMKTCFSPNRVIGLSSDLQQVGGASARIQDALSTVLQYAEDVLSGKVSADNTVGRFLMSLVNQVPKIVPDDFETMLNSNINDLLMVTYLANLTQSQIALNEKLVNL
How it was run: as §1

EIF3H = EIF3H (UniProt O15372)
Chain of EIF3H (O15372 whole entry): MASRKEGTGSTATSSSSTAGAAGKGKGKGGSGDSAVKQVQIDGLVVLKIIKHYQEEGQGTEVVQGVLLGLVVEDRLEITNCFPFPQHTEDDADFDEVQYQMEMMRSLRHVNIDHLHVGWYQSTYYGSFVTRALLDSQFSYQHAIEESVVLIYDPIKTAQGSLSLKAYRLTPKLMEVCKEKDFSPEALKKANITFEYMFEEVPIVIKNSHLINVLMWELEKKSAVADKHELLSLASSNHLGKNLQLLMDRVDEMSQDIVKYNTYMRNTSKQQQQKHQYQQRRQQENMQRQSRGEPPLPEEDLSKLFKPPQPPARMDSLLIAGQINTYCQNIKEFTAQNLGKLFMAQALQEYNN
How it was run: as §1

FAM105A = molecular target: T3, FAM105A (UniProt Q9NUU6)
T3 sequence (whole entry): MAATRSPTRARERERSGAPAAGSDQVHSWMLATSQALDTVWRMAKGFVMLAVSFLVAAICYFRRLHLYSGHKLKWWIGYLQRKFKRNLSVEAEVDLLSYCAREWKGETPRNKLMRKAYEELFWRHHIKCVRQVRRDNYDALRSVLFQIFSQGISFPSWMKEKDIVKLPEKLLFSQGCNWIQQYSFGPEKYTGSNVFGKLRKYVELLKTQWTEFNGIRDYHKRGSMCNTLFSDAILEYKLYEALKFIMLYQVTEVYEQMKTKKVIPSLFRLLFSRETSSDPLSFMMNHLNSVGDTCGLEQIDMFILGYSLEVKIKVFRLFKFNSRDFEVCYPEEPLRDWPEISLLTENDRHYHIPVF
How it was run: as §1

OTUB1 = OTUB1 (UniProt Q96FW1)
Chain of OTUB1 (Q96FW1 whole entry): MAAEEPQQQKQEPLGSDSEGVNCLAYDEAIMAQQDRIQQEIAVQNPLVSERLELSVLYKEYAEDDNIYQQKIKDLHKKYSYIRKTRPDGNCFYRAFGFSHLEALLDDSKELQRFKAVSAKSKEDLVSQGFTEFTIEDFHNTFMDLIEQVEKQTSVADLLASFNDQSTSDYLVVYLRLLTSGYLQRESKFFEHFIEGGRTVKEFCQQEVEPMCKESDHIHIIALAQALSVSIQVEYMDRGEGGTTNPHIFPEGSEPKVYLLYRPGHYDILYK
How it was run: as §1

OTUD4 = molecular target: T4, OTUD4 (UniProt Q01804)
T4 sequence (whole entry): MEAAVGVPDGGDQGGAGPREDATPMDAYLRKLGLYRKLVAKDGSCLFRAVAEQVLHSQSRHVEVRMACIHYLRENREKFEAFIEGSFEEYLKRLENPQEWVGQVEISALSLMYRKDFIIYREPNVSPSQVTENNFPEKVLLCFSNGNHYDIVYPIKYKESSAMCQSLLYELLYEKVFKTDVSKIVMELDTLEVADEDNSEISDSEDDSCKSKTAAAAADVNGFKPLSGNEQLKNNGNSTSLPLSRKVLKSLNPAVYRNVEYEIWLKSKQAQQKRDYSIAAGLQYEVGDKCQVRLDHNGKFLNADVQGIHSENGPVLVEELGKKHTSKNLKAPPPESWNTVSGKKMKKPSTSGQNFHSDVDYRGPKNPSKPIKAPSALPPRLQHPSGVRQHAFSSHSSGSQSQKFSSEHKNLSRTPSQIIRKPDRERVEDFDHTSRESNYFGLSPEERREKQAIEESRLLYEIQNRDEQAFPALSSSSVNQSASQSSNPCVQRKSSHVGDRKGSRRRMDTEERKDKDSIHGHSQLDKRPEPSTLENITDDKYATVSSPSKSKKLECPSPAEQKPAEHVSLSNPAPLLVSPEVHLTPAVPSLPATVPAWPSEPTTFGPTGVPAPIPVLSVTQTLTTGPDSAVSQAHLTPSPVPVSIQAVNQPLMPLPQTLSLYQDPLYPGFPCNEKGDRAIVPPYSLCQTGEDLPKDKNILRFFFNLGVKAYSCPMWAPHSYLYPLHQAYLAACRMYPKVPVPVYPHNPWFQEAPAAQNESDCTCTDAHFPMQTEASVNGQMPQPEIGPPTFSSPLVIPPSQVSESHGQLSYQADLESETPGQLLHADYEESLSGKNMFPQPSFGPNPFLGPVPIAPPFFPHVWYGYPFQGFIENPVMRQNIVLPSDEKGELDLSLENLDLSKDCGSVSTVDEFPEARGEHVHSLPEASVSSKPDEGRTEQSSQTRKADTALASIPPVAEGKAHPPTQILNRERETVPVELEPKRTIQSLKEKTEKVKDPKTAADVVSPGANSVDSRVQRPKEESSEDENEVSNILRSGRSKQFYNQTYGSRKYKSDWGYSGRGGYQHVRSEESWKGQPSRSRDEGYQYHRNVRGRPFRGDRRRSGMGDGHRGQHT
How it was run: as §1

OTUD5 = molecular target: T5, OTUD5 (UniProt Q96G74)
T5 sequence (whole entry): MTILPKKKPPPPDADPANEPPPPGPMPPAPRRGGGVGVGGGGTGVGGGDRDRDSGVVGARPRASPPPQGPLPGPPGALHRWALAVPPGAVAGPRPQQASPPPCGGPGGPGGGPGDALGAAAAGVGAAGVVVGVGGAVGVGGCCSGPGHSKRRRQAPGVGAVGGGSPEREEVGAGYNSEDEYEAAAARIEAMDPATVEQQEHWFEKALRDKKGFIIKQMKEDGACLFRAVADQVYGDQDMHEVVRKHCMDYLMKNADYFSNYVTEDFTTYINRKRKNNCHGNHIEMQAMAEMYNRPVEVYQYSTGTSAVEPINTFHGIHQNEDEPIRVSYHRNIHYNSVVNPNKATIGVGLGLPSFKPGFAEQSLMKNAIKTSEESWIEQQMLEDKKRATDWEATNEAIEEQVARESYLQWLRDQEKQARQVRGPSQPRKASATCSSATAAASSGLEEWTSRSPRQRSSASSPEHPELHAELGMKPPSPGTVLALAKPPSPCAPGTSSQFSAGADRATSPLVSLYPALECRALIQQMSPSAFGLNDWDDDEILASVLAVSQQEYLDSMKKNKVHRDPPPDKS
How it was run: as §1

Measured: log2 ratio of Biotin-Ahx-Ub-VS probe labelling

Cl.O=C(CCl)N1CCC(n2nc3ccccc3n2)CC1
active: ATXN3 -1.1 | BAP1 -2.08
inactive: ALG13 -0.254 | EIF3F -0.315 | EIF3H -0.151 | FAM105A 0.315 | OTUB1 -0.67 | OTUD4 -0.134 | OTUD5 -0.494
